Assay results: the supplement of paper PMC6555819

Key:
Assay in all cases: PBM binding z-score (relative to random genomic background probes); higher = stronger binding; sequences stand for … in GC…GCGATTGACAGCGTAGAATGAAGG
[1] = test system: FXR:RXRa (NR concentration 270 nM, RXRa partner concentration 90 nM)
Method in brief: (§1)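 Antibodies against each partner of ligand-free nuclear receptor dimers (one per run) detected binding on custom Agilent 4×180K protein-binding microarrays after 1 h incubation. The double-stranded probes had 34-nt variable regions carrying direct-repeat seeds, single-nucleotide variants, half-site ablations and random human genomic background sequences. Binding z-scores, from regression-normalized fluorescence, use the random background probes as reference.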

[2] = test system: LXRa:RXRa (NR concentration 270 nM, RXRa partner concentration 90 nM)
Method in brief: as §1

[3] = test system: LXRa homodimer (NR concentration 270 nM)
Method in brief: as §1

[4] = test system: LXRb:RXRa (NR concentration 270 nM, RXRa partner concentration 90 nM)
Method in brief: as §1

[5] = test system: LXRb homodimer (NR concentration 270 nM)
Method in brief: as §1

[6] = test system: PPARa:RXRa (NR concentration 270 nM, RXRa partner concentration 90 nM)
Method in brief: as §1

[7] = test system: PPARg:RXRa (NR concentration 180 nM, RXRa partner concentration 90 nM)
Method in brief: as §1

[8] = test system: PPARg:RXRa 270nM:90nM, anti-RXR (NR concentration 270 nM, RXRa partner concentration 90 nM)
Method in brief: as §1

[9] = test system: PPARg:RXRa 30nM:10nM, anti-RXR (NR concentration 30 nM, RXRa partner concentration 10 nM)
Method in brief: as §1

[10] = test system: PPARg:RXRa 90nM:30nM, anti-RXR (NR concentration 90 nM, RXRa partner concentration 30 nM)
Method in brief: as §1

[11] = test system: PPARg:RXRa DBDmut IVT, anti-RXR (DBD mutation: RXRa K156A/R161A, NR concentration 270 nM, RXRa partner concentration 90 nM)
Method in brief: as §1

[12] = test system: PPARg:RXRa IVT, anti-PPARg (NR concentration 270 nM, RXRa partner concentration 90 nM)
Method in brief: as §1

[13] = test system: PPARg DBDmut:RXRa IVT, anti-PPARg (DBD mutation: PPARg1 K132A/R137A, NR concentration 270 nM, RXRa partner concentration 90 nM)
Method in brief: as §1

[14] = test system: PPARg DBDmut IVT, anti-PPARg (DBD mutation: PPARg1 K132A/R137A, NR concentration 270 nM)
Method in brief: as §1

[15] = test system: PPARg homodimer (NR concentration 180 nM)
Method in brief: as §1

[16] = test system: PXR:RXRa (NR concentration 270 nM, RXRa partner concentration 90 nM)
Method in brief: as §1

[17] = test system: PXR homodimer (NR concentration 270 nM)
Method in brief: as §1

[18] = test system: RARa:RXR (NR concentration 270 nM, RXRa partner concentration 90 nM)
Method in brief: as §1

[19] = test system: RARa homodimer (NR concentration 270 nM)
Method in brief: as §1

[20] = test system: RARb:RXRa (NR concentration 270 nM, RXRa partner concentration 90 nM)
Method in brief: as §1

Sequence	PBM binding z-score [1]	PBM binding z-score [2]	PBM binding z-score [3]	PBM binding z-score [4]	PBM binding z-score [5]	PBM binding z-score [6]	PBM binding z-score [7]	PBM binding z-score [8]	PBM binding z-score [9]	PBM binding z-score [10]	PBM binding z-score [11]	PBM binding z-score [12]	PBM binding z-score [13]	PBM binding z-score [14]	PBM binding z-score [15]	PBM binding z-score [16]	PBM binding z-score [17]	PBM binding z-score [18]	PBM binding z-score [19]	PBM binding z-score [20]
TGACAAAGTTCAAAGGTAACGTAAGTATCCACAC	6.96	6.05	3.28	4.68	1.41	5.69	6.2	6.28	2.97	5.43	-0.278	2.4	1.51	0.842	2.31	5.44	2.44	6.2	1.36	5.01
GCTATTAGTTCAAAGGGCAACCGAATGATTCTCG	2.78	2.89	0.929	2.17	0.2	3.79	4.51	5.96	5.32	6.42	0.957	1.81	0.146	0.19	2.2	3.21	1.29	4.32	1.11	3.3
GTAGCAAGGTGAATAGGTCGTTGATGAGTAGGCG	0.435	0.286	-0.884	0.119	-1.35	2.05	0.986	1.48	0.12	0.807	1.19	1.9	-0.625	-1.04	0.211	0.451	-0.13	1.08	-0.0167	1.74
CCTGCTAGCTCATGGTCAGCTAATCTACAGTATG	-0.461	-0.418	-0.46	-0.626	-0.239	-0.737	-0.225	-0.822	-0.885	-0.895	0.183	-0.609	-0.471	-0.109	-0.356	-0.641	-0.376	-0.681	-0.182	-0.0065
TCGAGTAGGTTAAGGGCATTCAGAATGGCGTCGA	0.969	1.02	-0.302	0.27	-1.02	1.75	1.68	2.85	1.35	2.37	2.73	2.37	-0.645	-1.04	0.261	0.999	0.373	0.821	-0.417	2.03
ATCGAAAGGTCGACGAGGTGAGGATACACCGTTT	4.5	3.36	0.0188	2.44	0.655	4.27	3.09	3.46	1.36	2.36	0.8	2.39	0.388	0.42	1.72	2.77	0.496	3.52	0.262	3.98
CCTAGCAGGCCAGGGTCACTCATGCATTTCGCTT	1.41	1.5	-0.432	1.72	-0.832	2.91	0.947	1.24	-0.332	0.442	-0.158	1.27	-1.04	-1.56	0.688	2.19	-0.121	2.67	-0.129	2.38
CGTCAAAGTACAAGGTAACGTAACAGAAAGCAGC	0.052	-0.143	-0.279	0.0117	-0.288	0.136	0.969	0.307	0.31	0.0776	0.112	0.638	-0.0581	-0.118	0.323	-0.0227	-0.131	0.281	0.369	1.1
CCGACTGGGGCACAGGTTACCATACTCAGTACGA	0.0382	0.072	-0.0129	0.247	-0.88	2.71	6.11	5.67	4.13	6.28	3.76	4.97	-0.354	-0.501	1.14	0.174	-0.362	0.462	0.15	1.07
ATATGTAGGTTAAGGGACATTCAGGTTGGTTCGC	0.93	1.06	0.514	0.945	0.703	3.79	6.5	6.51	4.44	6.65	6.93	6.99	1.67	1.87	1.9	0.934	0.687	1.15	1.63	1.57
CCTCACGGGTCACGAGGTTATAGCACGACGAGCG	6.54	4.19	0.232	3.64	-0.109	5.59	6.23	5.68	2.34	4.25	1.87	3.65	0.599	-0.0554	3.5	4.4	0.143	5.63	0.537	4.43
GCTGCTAGGTCAACTGATGGTCAGCTTAAGCTCG	4.41	3.13	0.215	2.09	0.173	3.5	2.44	2.97	0.312	2.07	5.04	4.2	-0.326	-0.587	2.5	1.85	-0.712	3.1	-0.0481	4.24
ATCTCTAGGTAAGACTCAGTGCAGTGAAGAACGC	0.188	0.383	0.212	-0.0859	0.687	-0.163	-0.0807	0.0157	0.104	-0.0649	1.64	0.686	0.237	0.958	0.398	0.339	0.592	0.223	0.328	-0.152
ATCTCTAGGTAAGAGTCAGTTCAGTGAAGAACGC	0.322	0.41	0.44	0.262	0.685	0.413	0.239	1.03	0.45	0.958	1.76	1.41	0.489	0.902	1.16	0.741	1.13	0.349	1.11	0.454
CGAACTAGGTCATCCACGACAGTGAATACATTGA	4.92	2.48	0.634	2.23	0.18	4.92	8.03	6.61	4.01	5.93	7.98	8.15	5.88	5.31	2.72	1.59	0.311	2.59	0.664	3.87
